Pf growth 96h: Primary qHTS for delayed death inhibitors of the malarial parasite plastid, 96 hour incubation | P. falciparum luciferase reporter growth, 96 h | Potency, µM (highest dose often 28.7 µM), for the others: at the top dose activity change, negative = inhibition, actives largely listed as inhibitors | 6.9% of 320,000 active
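Erythrocytes infected with luciferase-expressing P. falciparum were dispensed at 2% hematocrit and 0.05% parasitemia (final), then incubated with compounds 96 hours at 37 C in 5% CO2. Luminescence after detection reagent addition reported growth.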
AMA1 RON2 block: qHTS for Inhibitors of AMA1-RON; Towards Development of Antimalarial Drug Lead: Primary Screen; AlphaScreen AMA1-biotinylated RON2 peptide binding; Plasmodium falciparum AMA1 (3D7) - RON2 peptide interaction; Potency, µM (top dose mostly 58.2 µM), inactives show top-dose activity change, negative = inhibition, actives largely listed as inhibitors; AID 720542, 2013; 0.2% of 360,000 active;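 note: 0% = vehicle wells and -100% = peptide control; nearly all actives have a fitted effect of over 45% in size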
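AMA1 (3D7) with his tag at 25 nM final met compounds first, then biotinylated RON2 peptide at 25 nM; detection used donor plus acceptor beads, 10 µg/mL apiece, read by AlphaScreen after 30 min at room temperature.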
AmpC inh detg: qHTS Inhibitors of AmpC Beta-Lactamase (assay with detergent); Potency, µM (series often up to 114 µM), for inactives: top-dose activity change, negative = inhibition, most hits filed as inhibitors; AmpC hydrolysis of nitrocefin, absorbance 480 nm, 0.01% Triton; AID 485294, 2010; 0.041% of 370,000 active;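 note: 0% = no-compound wells and -100% = no-enzyme wells; nearly all actives have a fitted effect of over 25% in size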
Target sequence (P00811 whole entry, looked up): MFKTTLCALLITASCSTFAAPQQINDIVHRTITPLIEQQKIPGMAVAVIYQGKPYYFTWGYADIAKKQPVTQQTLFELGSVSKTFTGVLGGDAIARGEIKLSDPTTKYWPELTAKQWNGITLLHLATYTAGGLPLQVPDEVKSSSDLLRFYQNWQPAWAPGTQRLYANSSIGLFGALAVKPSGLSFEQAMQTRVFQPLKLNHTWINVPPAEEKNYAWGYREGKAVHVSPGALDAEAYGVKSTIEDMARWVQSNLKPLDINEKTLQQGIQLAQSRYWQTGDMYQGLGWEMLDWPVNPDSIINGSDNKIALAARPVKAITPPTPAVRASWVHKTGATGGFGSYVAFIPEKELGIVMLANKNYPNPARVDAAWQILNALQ
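AmpC (5.3 nM in the dispensed reagent) in 20 mM phosphate pH 7.0 with 0.01% (detergent screen) or 0.0001% Triton X-100 was preincubated with compounds for 15 min at room temperature. Nitrocefin was then added from an 800 uM solution, and hydrolysis was followed at 480 nm.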
AmpC inh no detg: qHTS Inhibitors of AmpC Beta-Lactamase (assay without detergent); 0.52% of 330,000 active; P00811; Potency, µM (highest dose often 57.1 µM), for inactives: at the highest dose activity change, negative = inhibition, usual class: inhibitors; AmpC nitrocefin hydrolysis, absorbance 480 nm, 0.0001% Triton; AID 485341, 2010;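 note: plate controls were no compound for no effect and no enzyme for full effect; nearly all actives have a fitted effect of over 20% in size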
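20 mM phosphate pH 7.0 + 0.01% (detergent screen) or 0.0001% Triton X-100; 5.3 nM AmpC reagent; cpd preinc 15 min RT; nitrocefin (800 uM stock) to start; A480 q20 s × 4 min; Activity was normalised to no-enzyme and no-compound control wells.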
Pf growth 48h: Primary qHTS for delayed death inhibitors of the malarial parasite plastid, 48 hour incubation; P. falciparum luciferase growth in erythrocytes, 48 h; 5.9% of 310,000 active; Potency, µM (series often up to 28.7 µM), for inactives: at the top dose activity change, negative = inhibition, actives largely listed as inhibitors
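Cell-based growth assay: transgenic P. falciparum expressing firefly luciferase, cultured in red cells within RPMI 1640 containing 0.5% w/v Albumax, 24 mM bicarbonate and gentamycin. A drop in luciferase activity indicates inhibition.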
HCV inhibitor: qHTS Assay for Inhibitors of Hepatitis C Virus (HCV); Huh7.5.1 HCVcc-Cre infection, luciferase reporter, 44 h; Potency, µM (titrated, usually from 41.8 µM), without a hit: at the top dose activity change, negative = inhibition, most hits filed as inhibitors; 3.4% of 340,000 active
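HCVcc-Cre virus at an moi near 0.5 was added right after compound to cells cultured 4 h from seeding (1,000 cells/well). Luciferase activity was determined 44 h later, 15 min after substrate addition at RT.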
The depositor's hits bear a star; i = inactive; u = inconclusive; x = no result given; [ ] = dose if it differs, or a comment. Most compounds without a hit are left out; they make up all but 11% or so of the library. Calls come from the whole dose curve; as a rule, active = well fitted curve in the direction sought with a large enough effect; inconclusive = small, poorly fitted or top-dose-only effect, or another doubt; inactive = no such curve, though single readings can be large; an effect the other way counts as inactive or inconclusive. Unless noted, % is set by controls: 0 for no effect and ±100 for the full control effect; potency is the fitted concentration of half-maximal effect.

SMILES	Pf growth 96h	AMA1 RON2 block	AmpC inh detg	AmpC inh no detg	Pf growth 48h	HCV inhibitor
CCOC(=O)c1ccc(NC(=O)CSc2nnc(-c3cccs3)n2C)cc1	3.29µM*	-7.6%	-9.6%	6.6%	u	-0.4%
CCSC1=NC2(CCN(C(=O)NC3CCCCC3)CC2)N=C1c1ccc(C)cc1	x	x	-11.4%	x	x	x
COc1cnc(-c2ccccn2)nc1NC(C)C	u	-86.0%	1.7%	-20.9%	14.7µM*	u
O=C(O)CCN1C(=O)/C(=C/c2cn(-c3ccccc3)nc2-c2cccs2)SC1=S	18.0%	-6.4%	-5.9%	23.4%	-14.3%	3.3%
O=[N+]([O-])c1ccc(Oc2ccc(/C=N/O)cc2)nc1	-13.5%	-9.0%	-11.4%	-11.4%	0.0%	-2.7%
CC(=O)c1cc(CC(=O)N2CCc3c([nH]c4ccccc34)C2c2ccccn2)cs1 (centres undefined)	u	13.2%	4.2%	41.0%	u	-24.9%
CN1CCN(c2nc3c(c(=O)n(C)c(=O)n3C)n2Cc2ccccc2)CC1	-19.7%	6.2%	u	-16.2%	-16.5%	10.3%
COc1cnc(-c2ccccn2)nc1Oc1ccccc1Cl	2.62µM*	11.4%	-0.7%	u	7.38µM*	u
CN(C)Cc1ccccc1Sc1ccc(O)cc1O	20.3%	-3.6%	-12.1%	-45.6%	-7.0%	15.8%
CCCCn1c(NCCN(C)C)nc2c1c(=O)[nH]c(=O)n2C	4.65µM*	17.0%	-15.0%	-6.4%	24.4%	17.6%
COc1ccc(C(=O)/C=C/c2cn(CN3CCN(C)CC3)c3ccccc23)cc1	u	-3.2%	10.8%	1.5%	x	8.91µM*
CCOC(=O)c1c(-c2ccc(C)o2)csc1NC(=O)CSc1ncn[nH]1	14.7µM*	11.3%	2.4%	-11.5%	x	u
CC(C)Cn1c(=O)[nH]c(=O)c2c(C(F)(F)F)cc(-c3ccccc3)nc21	8.28µM*	-3.0%	-12.9%	-25.2%	u	u
C[C@H](NC(=O)c1ccccc1Cl)C(=O)OC(C(=O)Nc1cc(C(F)(F)F)ccc1Cl)c1ccccc1 (some centres undefined)	8.28µM*	-12.6%	-7.0%	-13.2%	x	u
Fc1ccc(Cn2nnnc2C(c2ccc(F)cc2)N2CC=C(c3ccc(F)cc3)CC2)cc1 (centres undefined)	13.1µM*	0.8%	-12.7%	-20.7%	-24.9%	15.3%
CCOc1ccc(NC(=O)CSc2ncn[nH]2)cc1	11.7µM*	9.0%	0.2%	-9.8%	24.2%	-6.2%
CCOC(=O)c1c(SCC(=O)Nc2nc(C)cs2)nc(=O)[nH]c1C	4.65µM*	42.5%	0.3%	-15.3%	-1.9%	2.0%
COc1ccccc1NC(=O)N1CCCC(C(=O)Nc2cccc(C)c2C)C1 (centres undefined)	8.28µM*	0.5%	u	11.8%	-0.1%	-3.9%
O=S(=O)(c1ccc(Cl)cc1)c1nnn2c1nc(N1CCCCC1)c1sccc12	x	x	-3.5%	x	x	x
CCN(CC)C(=O)c1ccccc1NC(=O)c1cccc(S(=O)(=O)N(CC)CC)c1	u	2.5%	-11.4%[57.1 µM]	0.6%	u	25.9%
CC(NC(=O)Cc1cccs1)C(c1cccs1)N1CCOCC1 (centres undefined)	x	4.0%	-9.1%	14.6%	13.1µM*	9.4%
Cc1ccc(-n2nnnc2Sc2ccc(S(=O)(=O)NCCN(C)C)cc2[N+](=O)[O-])cc1	u	-4.5%	-11.3%	58.2%	u	10µM*
CC(NC(=O)Nc1ccccc1)C(c1cccs1)N1CCN(C)CC1 (centres undefined)	-2.8%	-1.5%	u	3.6%	-2.6%	-2.8%
C/C(=N\O)c1ccc(N2C(=O)C3CC=C(Cl)CC3C2=O)cc1 (centres undefined)	5.22µM*	4.9%	u	-10.6%	i	4.6%
O=C(NCc1ccco1)c1ccccc1NS(=O)(=O)c1cccs1	u	14.8%	-9.3%	-21.5%	7.5%	14.7%
SMILES	Pf growth 96h	AMA1 RON2 block	AmpC inh detg	AmpC inh no detg	Pf growth 48h	HCV inhibitor
Nc1nnc(SCC(=O)OCC(=O)NC23CC4CC(CC(C4)C2)C3)s1	-1.8%	20.6%	u	-28.0%	13.1µM*	-24.2%
Cc1cc(S(=O)(=O)Nc2cc3c(cc2NCc2ccccc2)n(C)c(=O)n3C)ccc1F	x	x	2.7%	x	x	x
CCOc1ccc(C(=O)CSc2nnc3cc(C)c4ccccc4n23)cc1	x	x	21.1%	x	x	x
CCOC(=O)C1CCN(C(=O)c2ccc3c(c2)OCCO3)CC1	x	-3.3%	x	-22.0%	x	10.4%
COc1ccc(S(=O)(=O)Nc2ccc3ccccc3c2)cc1C	-20.0%	-2.4%	-2.5%	-55.7%	x	11.2µM*
CC[N+](C)(CC)CCCCOc1ccc2c(c1)C(=O)c1cc(OCCCC[N+](C)(CC)CC)ccc1-2	u	-7.4%	-7.8%	17.3%	u	u
O=C(O)c1cccc(Br)c1	x	9.8%	x	x	x	0.794µM*
CSc1nc(Nc2ccc(C)cc2C)cc(-c2ccccc2)n1	x	x	16.9%	x	x	x
Cc1ccc(/C=c2\sc3nc(-c4ccco4)nn3c2=O)o1	u	-26.1%	u	u	10.2%	-4.6%
CCC(=NNC(=O)c1ccc2c(c1)nc(C)n2CC)c1cc(F)ccc1O	x	84.2%	x	70.6%	x	u
O=C(c1ccc(F)cc1)C(CN1CCOCC1)c1ccccc1 (centres undefined)	u	-3.9%	-9.9%	-14.3%	u	11.2µM*
CCCCOc1ccccc1-c1ccccc1CN1[C@@H](C(C)C)COCCS1(=O)=O	x	-0.6%	x	9.2%	x	u
CCc1ccccc1NC(=O)NC1CCCCC1	u	-0.1%	5.0%	-0.3%	x	15.1%
O=C(CCBr)N1CCN(C(=O)CCBr)CC1	u	x	x	x	-14.7%	x
CC(C)C(=O)N1CCC2(CC1)Oc1ccc(Cl)cc1C(=O)C21CC(c2ccc(Cl)cc2)=NO1 (centres undefined)	u	9.9%	2.6%	60.1%	u	-11.4%
CCN(CC)CCOCCOC(=O)C(CC)(CC)c1ccccc1	-0.1%	37.3%	-0.2%	7.7%	-7.2%	-9.0%
CCOc1ccccc1NC(=S)N(CCCN1CCOCC1)Cc1cn(C)c2ccccc12	u	u	-12.5%	237.6%	11.7µM*	u
CC1(C)S[C@@H]2[C@H](NC(=O)COc3ccccc3)C(=O)N2C1C(=O)OCc1cc2ccccc2n1S(=O)(=O)c1ccccc1 (some centres undefined)	13.1µM*	x	u	8.91µM*	-15.9%	x
O=C(NCCc1csc(-c2ccc(F)cc2)n1)C(=O)Nc1ccc(Cl)cc1	x	x	18.1%	x	x	x
O=C(NCCc1nc2ccccc2n1Cc1ccc(F)cc1)c1ccco1	x	x	1.7%	x	x	x

Compound activity (PubChem BioAssay)
